We go through 18 compounds from PubChem BioAssay (Tox21).

Test [1] can be described thus: qHTS assay to identify small molecule agonists of the RXR signaling pathway - cell viability counter screen (AID 1159529).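 Note: HEK 293T cells carrying an RXR-alpha UAS beta-lactamase reporter; nearly all actives have a fitted effect of over 50% in size.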 The method, boiled down: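 RXR-alpha-UAS-bla HEK 293T cells in medium with 2% charcoal-stripped FBS were preincubated 5 hr, then exposed to compounds for 16 hr at 37 C. Viability was read as CellTiter-Glo luminescence after 30 min at room temperature.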

Test [2] in a line: qHTS assay to identify small molecule antagonists of the estrogen related receptor (ERR) signaling pathway from Tox21 library - cell viability counter screen (AID 1224834). Note: nearly all actives have a fitted effect of over 30% in size. Note: potency is the fitted concentration of half-maximal effect. The method, boiled down: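 Compounds in DMSO were pinned onto ERR cells that had been incubated for 6 h, and the plates were held at 37 C for 17.5 h. CellTiter-Fluor reagent was then added and fluorescence was measured after 30 min.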

Test [3] addresses Luciferin 4-monooxygenase (Photinus pyralis) (UniProt P08659). Nature of the test: qHTS assay to identify small molecule inhibitors of firefly luciferase (AID 1224835). Note: nearly all actives have a fitted effect of over 25% in size. The method, boiled down: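 Inhibition of purified Photinus luciferase is measured by luminescence. Substrate levels (D-luciferin, ATP) sit at their KM values. Each compound is tested in a concentration series.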

Test [4] is described as follows: qHTS assay to identify small molecule agonists of the constitutive androstane receptor (CAR) signaling pathway - cell viability counter screen (AID 1224836). Note: nearly all actives have a fitted effect of over 45% in size. A digest of the protocol:
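HepG2 cells stably carrying hCAR and a CYP2B6-2.2kb reporter were plated 4 h, then given compounds at 15 concentrations plus PK11195 (final 0.75 uM). After 23 h at 37 C, viability was read by CellTiter-Fluor fluorescence.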

Test [5] is described as follows: qHTS assay to identify small molecule antagonists of the constitutive androstane receptor (CAR) signaling pathway - cell viability counter screen (AID 1224837). Note: nearly all actives have a fitted effect of over 45% in size. A digest of the protocol:
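Cells are seeded, rested 4 hr at 37 C/5% CO2, dosed with compound (15-point series) and 50 nM CITCO, incubated a further 23 hr, and then CellTiter-Fluor reagent is added before fluorescence is read. The line is HepG2 with stable hCAR and CYP2B6-2.2kb.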

A short description of test [6]: qHTS assay to identify small molecule antagonists of the estrogen related receptor signaling pathway with the pleiotropic PPARgamma coactivator (PGC) from Tox21 10K library - cell viability counter screen (AID 1224840; active = well fitted cell-killing curve with a large enough effect in the repeat runs, not every such curve was filed as active; note: nearly all actives have a fitted effect of over 40% in size). The method, boiled down: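 Cell viability is measured by CellTiter-Fluor fluorescence in PGC/ERR cells that receive compounds after a 6-hour attachment period and are then incubated 17.5 hours at 37 C.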

Test [7] has as its target Thyrotropin receptor (Homo sapiens) (UniProt P16473). The test can be described thus: qHTS assay to identify small molecule agonists of the thyroid stimulating hormone receptor (TSHR) signaling pathway (AID 1224843; calls by dose curve; note: nearly all actives have a fitted effect of over 45% in size). The method, boiled down:
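Agonist activity read as cAMP rise via d2/cryptate HTRF competition, 1 h room-temperature detection, in HEK293 cells expressing TSHR. Fifteen-point titrations, each run in triplicate, with a 30 min room-temperature incubation beforehand.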

Test [8] can be described thus: qHTS assay to identify small molecule antagonists of the retinoic acid receptor (RAR) signaling pathway (AID 1159552; note: nearly all actives have a fitted effect of over 50% in size). The method, boiled down:
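RARE-luc C3RL4 cells; cpds + 1 uM (final) retinol, 6 hr, 37 C/5% CO2; luciferase reagent, 30 min RT, luminescence readout. Inhibitors of retinol-driven signal scored.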

Test [9] is described as follows: qHTS assay to identify small molecule agonists of the retinoic acid receptor (RAR) signaling pathway (AID 1159553). The settings on record: C3RL4 RARE luciferase reporter, agonist, 6 h; activation: at 73.3 µM (top of the series) unless noted. The method, boiled down:
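Quantitative high-throughput format: the Tox21 10K library was tested on C3RL4 RARE-luciferase cells for 6 hr at 37 C and 5% CO2, with luminescence measured after a 30 min room-temperature reagent step.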

Test [10] has as its target Nuclear receptor subfamily 1 group I member 3 (Homo sapiens) (UniProt Q14994). Nature of the test: qHTS assay to identify small molecule antagonists of the constitutive androstane receptor (CAR) signaling pathway (AID 1224838). Note: nearly all actives have a fitted effect of over 40% in size. A digest of the protocol: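 Luminescence from a CYP2B6-2.2kb promoter reporter in hCAR-expressing HepG2 cells reflects CAR signaling. Cells received compounds at 15 concentrations and 50 nM CITCO (final), then incubated 24 h at 37 C/5% CO2.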

Test [11] has the same target. The test can be described thus: qHTS assay to identify small molecule agonists of the constitutive androstane receptor (CAR) signaling pathway (AID 1224839). Note: nearly all actives have a fitted effect of over 15% in size. Note: potency is the fitted concentration of half-maximal effect. A digest of the protocol: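 HepG2 cells stably expressing hCAR and a CYP2B6-2.2kb luciferase reporter were treated with compounds at 15 concentrations plus 0.75 uM PK11195 (final) for 24 h at 37 C; luminescence was read after ONE-Glo addition.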

The nature of test [12]: qHTS assay to identify small molecule antagonists of the estrogen related receptor signaling pathway with the pleiotropic PPARgamma coactivator (PGC) from Tox21 10K library (AID 1224841; call rule not given here; note: actives are mostly falling curves and most rising ones were filed inactive; nearly all actives have a fitted effect of over 50% in size; note: potency is the fitted concentration of half-maximal effect). A digest of the protocol:
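Cells stably carrying the PGC/ERR reporter, seeded at 2,000 per well, received pin-transferred compounds 6 h post-plating. Exposure lasted 18 h at 37 C. Signal: One-Glo luminescence.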

Test [13] in a line: qHTS assay to identify small molecule agonists of the estrogen related receptor signaling pathway with the pleiotropic PPARgamma coactivator (PGC) from Tox21 10K library (AID 1224842). Note: nearly all actives have a fitted effect of over 15% in size. A digest of the protocol:
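Luminescence from One-Glo (30 min, room temperature) measured after PGC/ERR cells had 18 h at 37 C with pinned compound (23 nL in DMSO). Cells had been seeded at 2,000 per well and pre-incubated 6 h.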

Test [14] is described as follows: qHTS assay to identify small molecule antagonists of the retinoid acid receptor (RAR) signaling pathway - cell viability counter screen (AID 1159551). Note: nearly all actives have a fitted effect of over 35% in size. A digest of the protocol: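 ATP-based viability, C3RL4 cells, 6 h at 37 C with 1 uM final retinol co-added after compound; luminescence read 30 min post CellTiter-Glo, RT.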

Structures are written as SMILES. “And” between values parts separate entries of the source, which are not always exact repeats. Equal values may be shown once. Results filed as inconclusive are left out. Some compounds were tested as several samples or in several runs, with calls that do not always agree. The source made the active and inactive calls. Unless noted, calls come from the whole dose curve; as a rule, active = well fitted curve in the direction sought with a large enough effect in the repeat runs; inconclusive = weak or mixed curves; inactive = no such curve, though single readings can be large; an effect the other way counts as inactive or inconclusive.

Thyrotropin receptor (Homo sapiens), sequence (P16473 whole entry, looked up): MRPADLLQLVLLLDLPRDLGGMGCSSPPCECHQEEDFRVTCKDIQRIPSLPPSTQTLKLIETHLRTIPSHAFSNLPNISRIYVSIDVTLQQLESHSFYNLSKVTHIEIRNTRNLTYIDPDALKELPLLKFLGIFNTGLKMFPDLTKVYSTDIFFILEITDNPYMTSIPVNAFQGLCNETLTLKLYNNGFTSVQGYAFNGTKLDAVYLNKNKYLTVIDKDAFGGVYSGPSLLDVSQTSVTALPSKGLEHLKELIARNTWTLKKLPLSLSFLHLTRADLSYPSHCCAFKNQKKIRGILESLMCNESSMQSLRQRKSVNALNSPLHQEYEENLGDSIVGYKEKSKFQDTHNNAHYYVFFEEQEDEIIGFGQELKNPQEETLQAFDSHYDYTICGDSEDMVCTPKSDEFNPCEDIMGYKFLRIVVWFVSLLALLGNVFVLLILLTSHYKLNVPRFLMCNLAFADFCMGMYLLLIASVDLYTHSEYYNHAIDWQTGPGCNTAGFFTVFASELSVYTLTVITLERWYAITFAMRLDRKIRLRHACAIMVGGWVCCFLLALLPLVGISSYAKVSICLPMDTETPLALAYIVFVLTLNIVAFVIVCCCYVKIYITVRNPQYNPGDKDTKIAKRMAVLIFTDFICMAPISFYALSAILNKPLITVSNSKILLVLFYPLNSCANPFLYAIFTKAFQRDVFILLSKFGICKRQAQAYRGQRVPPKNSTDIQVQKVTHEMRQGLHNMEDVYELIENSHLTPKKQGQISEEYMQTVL
Nuclear receptor subfamily 1 group I member 3 (Homo sapiens), sequence (Q14994 whole entry, looked up): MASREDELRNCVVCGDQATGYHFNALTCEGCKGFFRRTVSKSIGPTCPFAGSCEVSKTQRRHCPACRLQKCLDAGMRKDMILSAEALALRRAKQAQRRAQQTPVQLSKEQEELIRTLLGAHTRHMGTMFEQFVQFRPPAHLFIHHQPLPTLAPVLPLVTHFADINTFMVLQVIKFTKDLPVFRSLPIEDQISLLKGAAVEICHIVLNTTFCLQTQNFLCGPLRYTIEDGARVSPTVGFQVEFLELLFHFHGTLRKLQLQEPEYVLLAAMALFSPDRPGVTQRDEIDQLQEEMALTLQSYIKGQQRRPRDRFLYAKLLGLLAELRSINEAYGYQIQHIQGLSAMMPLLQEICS
Luciferin 4-monooxygenase (Photinus pyralis), sequence (P08659 whole entry, looked up): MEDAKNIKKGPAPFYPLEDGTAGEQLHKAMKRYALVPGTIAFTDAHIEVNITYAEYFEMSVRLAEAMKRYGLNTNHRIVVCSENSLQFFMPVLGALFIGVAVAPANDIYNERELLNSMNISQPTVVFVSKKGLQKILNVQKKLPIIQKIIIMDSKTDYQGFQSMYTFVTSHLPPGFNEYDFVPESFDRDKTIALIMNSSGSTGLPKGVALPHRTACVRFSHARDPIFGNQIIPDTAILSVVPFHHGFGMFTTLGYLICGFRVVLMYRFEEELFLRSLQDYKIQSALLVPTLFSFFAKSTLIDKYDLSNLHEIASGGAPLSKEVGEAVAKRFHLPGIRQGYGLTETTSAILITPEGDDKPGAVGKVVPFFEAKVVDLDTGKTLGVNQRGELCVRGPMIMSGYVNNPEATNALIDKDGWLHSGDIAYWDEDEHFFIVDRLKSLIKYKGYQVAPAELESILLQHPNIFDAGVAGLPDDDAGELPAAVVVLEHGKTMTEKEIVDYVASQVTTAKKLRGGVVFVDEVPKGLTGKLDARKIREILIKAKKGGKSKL

As to `CC(=O)CC(=O)N(C)C`, the Potency result in test [1], in test [2], in test [3], in test [4], in test [5] and in test [6] was “inactive” each time. Further, the Potency result in test [7] was “inactive”.

As to `Cc1cc(C)cc(O)c1`, the Potency entry in test [1], in [8], in test [9], in [2], in test [3] and in [4] was “inactive” in each case. Further, the Potency entry in test [5], in test [10], in [11], in [6], in [12] and in test [13] was “inactive” in each case. Also, the Potency entry in [7] was “inactive”.

In the case of `COc1ccc(N)c(OC)c1`, the Potency result in test [1], in test [3], in [4], in test [5], in test [10] and in test [11] was “inactive” each time. In addition, the Potency entry in test [6] and in test [7] was “inactive” in each case. Further, the Potency result in test [2] was “inactive and 54.5 µM (active)”.

With `COc1ccc2cc3[n+](cc2c1OC)CCc1cc2c(cc1-3)OCO2`, the Potency result in test [14], in test [8], in test [9], in [3], in test [4] and in [5] was “inactive” in each case. For the same compound, the Potency entry in test [10], in test [11], in [6] and in [13] was “inactive” in each case. Also, the Potency was 27.5 µM (active) in [2]; 3.88 µM (active) and 7.5 µM (active) in test [12].

As to `Cc1cc(CC(=O)O)n(C)c1C(=O)c1ccc(Cl)cc1`, the Potency result in [1], in [8], in test [9], in [2], in [3] and in test [4] was “inactive” throughout. The Potency entry in test [5], in test [6] and in test [7] was “inactive” in each case.

`O=C(NCC1CCCCN1)c1cc(OCC(F)(F)F)ccc1OCC(F)(F)F` (stereo unspecified): the Potency result in [1], in [2], in test [4], in test [5], in test [10] and in test [6] was “inactive” each time. Also, the Potency result in [7] was “inactive”.

Take `CC1(C)C(=O)N(Cl)C(=O)N1Cl`: the Potency entry in [1], in [2], in test [3], in [4], in test [5] and in test [6] was “inactive” throughout. Moreover, the Potency result in [7] is “inactive”.

`COC(=O)OC`: the Potency entry in [1], in test [2], in test [4], in [5], in [10] and in test [11] was “inactive” in each case. Further, the Potency result in [6], in test [12], in test [13] and in test [7] was “inactive” throughout.

With `COc1cc(NC(=O)CC(C)=O)c(OC)cc1Cl`, the Potency entry in test [1], in test [8], in test [9], in test [2], in test [3] and in [4] was “inactive” in each case. Further, the Potency entry in test [5], in test [10], in test [6], in test [13] and in test [7] was “inactive” in each case. Besides, the Potency in test [11] was 61.4 µM (active) and 61.1 µM (active); in test [12], 38.7 µM (active).

For the compound `CC(C)(CO)CO`, the Potency entry in test [1], in test [2], in [3], in test [4], in [5] and in [6] was “inactive” throughout. Further, the Potency entry in test [12], in test [13] and in test [7] was “inactive” throughout.

For `O=C(Cl)c1ccc(C(=O)Cl)cc1`, the Potency result in test [1], in [8], in test [9], in test [2], in test [4] and in test [5] was “inactive” in each case. Besides, the Potency entry in test [10], in test [11], in [6] and in test [7] was “inactive” throughout.

In the case of `CO[Si](CCCNCCN)(OC)OC`, the Potency result in test [1], in test [8], in test [9], in test [2], in test [3] and in [4] was “inactive” in each case. The Potency entry in test [5], in test [6] and in [7] was “inactive” throughout.

Take `CC(O)CNCC(C)O` (stereo unspecified): the Potency entry in test [1], in test [2], in test [3], in test [4], in test [5] and in test [10] was “inactive” throughout. The Potency entry in test [11], in [6] and in test [7] was “inactive” in each case.

On to `Cc1ccc(Cl)cc1`, for which the Potency entry in [1], in test [2], in test [3], in test [4], in [5] and in [10] was “inactive” throughout. Moreover, the Potency entry in [11], in test [6] and in [7] was “inactive” throughout.

With `CC(=O)c1nccs1`, the Potency entry in [1], in [8], in [9], in [2], in test [3] and in test [4] was “inactive” each time. The Potency entry in test [5], in test [10], in test [11], in test [6] and in test [7] was “inactive” in each case.

As to `NCCNCCNCCN`, the Potency result in test [1], in test [8], in test [9], in test [2], in [4] and in [5] was “inactive” in each case. The Potency entry in test [10], in test [11], in [6] and in test [7] was “inactive” in each case.

In the case of `O=C1CCCCCCCCCCC1`, the Potency entry in test [1], in [8], in test [9], in test [2], in test [3] and in [4] was “inactive” in each case. Besides, the Potency entry in test [5], in test [10], in [11], in test [6] and in test [7] was “inactive” throughout.

As to `Cc1ccc(C(C)C)cc1`, the Potency entry in test [1], in [8], in test [9], in test [2], in test [3] and in [4] was “inactive” throughout. Besides, the Potency result in [5], in test [10], in test [11], in test [6] and in [7] was “inactive” in each case.
